Experimental data reported in PubChem BioAssay (Tox21).
Unmarked numbers belong to inactive results. Records with an inconclusive call do not appear. A call without a number means that no potency is given here. Calls of active or inactive are those of the source. The call rests on the fitted dose curve; in most records, active means well fitted curve in the direction sought with a large enough effect in the repeat runs; inconclusive means weak or mixed curves; inactive means no such curve, though single readings can be large; an effect the other way counts as inactive or inconclusive.

How the values were obtained:
[1] = Human pregnane X receptor (PXR) small molecule agonists, qHTS cell viability counter screen (AID 1346977); further: nearly all actives have a fitted effect of over 50% in size; further: potency means the concentration at half of the fitted maximal effect
Summary of the method: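 Cytotoxicity counter screen run in the same wells as the PXR luciferase assay, using PXR-Luc HepG2 cells in charcoal-stripped serum medium. Viability: CellTiter-Fluor fluorescence after 24hr compound treatment.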

[2] = Caspase-3/7 induction in HepG2 cells by small molecules, qHTS assay (AID 1346978); further: nearly all actives have a fitted effect of over 15% in size
Summary of the method: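 Caspase-3/7 induction was measured by Caspase-Glo 3/7 luminescence (30 min, room temperature) after a 17 hr compound exposure of wild-type HepG2 cells seeded at 2,000 per well and pre-incubated 5 hr.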

[3] = Caspase-3/7 induction in CHO-K1 cells by small molecules, qHTS cell viability counter screen (AID 1346979); further: nearly all actives have a fitted effect of over 35% in size; further: potency means the concentration at half of the fitted maximal effect
Summary of the method: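 Cytotoxicity counter screen run in parallel with the caspase-3/7 assay: CHO-K1 cells, 16hr compound treatment at 37C, then CellTiter-Fluor for 1hr before fluorescence reading.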

[4] = Caspase-3/7 induction in CHO-K1 cells by small molecules, qHTS assay (AID 1346980); further: nearly all actives have a fitted effect of over 15% in size
Summary of the method: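 Luminescent Caspase-Glo 3/7 read (30min, room temperature) quantified apoptosis induction. Cells were wild-type CHO-K1, treated with compound for 17hr at 37 C and 5% CO2.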

[5] = Caspase-3/7 induction in HepG2 cells by small molecules, qHTS cell viability counter screen (AID 1346981); further: nearly all actives have a fitted effect of over 30% in size; further: potency means the concentration at half of the fitted maximal effect
Summary of the method: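 After a 5-hr attachment period at 37 C and 5% CO2, wild-type HepG2 cells received compounds in DMSO. Sixteen hours later CellTiter-Fluor was dispensed and the fluorescent signal quantified after a further hour.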

[6] = molecular target: Nuclear receptor subfamily 1 group I member 2 (Homo sapiens) (UniProt O75469); test: Human pregnane X receptor (PXR) small molecule agonists, qHTS assay (AID 1346982); further: nearly all actives have a fitted effect of over 35% in size; further: potency means the concentration at half of the fitted maximal effect
Nuclear receptor subfamily 1 group I member 2 (Homo sapiens), sequence (O75469 whole entry, looked up): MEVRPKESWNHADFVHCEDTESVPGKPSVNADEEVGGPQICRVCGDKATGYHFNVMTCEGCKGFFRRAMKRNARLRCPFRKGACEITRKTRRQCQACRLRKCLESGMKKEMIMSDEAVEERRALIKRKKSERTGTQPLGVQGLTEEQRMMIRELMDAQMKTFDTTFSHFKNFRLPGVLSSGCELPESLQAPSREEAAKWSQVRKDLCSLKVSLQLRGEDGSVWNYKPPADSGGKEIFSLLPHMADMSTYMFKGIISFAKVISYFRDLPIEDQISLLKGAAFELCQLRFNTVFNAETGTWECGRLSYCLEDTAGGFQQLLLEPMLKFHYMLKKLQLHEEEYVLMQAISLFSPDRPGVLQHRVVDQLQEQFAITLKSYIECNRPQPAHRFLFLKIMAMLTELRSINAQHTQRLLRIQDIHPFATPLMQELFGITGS
Summary of the method: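 Tox21 qHTS; PXR-Luc HepG2; compounds pinned from DMSO; 24 hr, 37 C; ONE-Glo luciferase detection, 30 min room temperature.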

[7] = molecular target: Nuclear receptor subfamily 1 group I member 2 (Rattus norvegicus) (UniProt Q9R1A7); test: Rat pregnane X receptor (rPXR) activation by small molecules, qHTS assay (AID 1346983); details: rPXR luciferase reporter cells, One-Glo luminescence, 24 h; max activation: hits give high values; further: nearly all actives have a fitted effect of over 20% in size
Nuclear receptor subfamily 1 group I member 2 (Rattus norvegicus), sequence (Q9R1A7 whole entry, looked up): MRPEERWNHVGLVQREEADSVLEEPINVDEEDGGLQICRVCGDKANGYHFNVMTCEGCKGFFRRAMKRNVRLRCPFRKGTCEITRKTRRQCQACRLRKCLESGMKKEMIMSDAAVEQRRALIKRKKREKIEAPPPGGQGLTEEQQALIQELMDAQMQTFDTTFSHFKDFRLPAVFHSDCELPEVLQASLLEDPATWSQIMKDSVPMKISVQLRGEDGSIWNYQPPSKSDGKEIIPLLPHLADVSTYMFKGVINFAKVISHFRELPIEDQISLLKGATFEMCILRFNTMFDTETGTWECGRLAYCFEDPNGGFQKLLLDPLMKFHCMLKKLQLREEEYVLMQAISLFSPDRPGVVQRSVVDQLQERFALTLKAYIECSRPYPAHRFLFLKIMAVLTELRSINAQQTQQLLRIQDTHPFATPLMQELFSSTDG
Summary of the method: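 Luminescent readout (One-Glo luciferase, 30 min room temperature) followed 24 hr compound treatment at 37 C of rPXR cells plated 2,000 per well and preincubated 5hr; qHTS format with compounds delivered in DMSO.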

[8] = molecular target: Nuclear receptor subfamily 1 group I member 2 (Homo sapiens) (UniProt O75469); test: CYP3A4 induction through human pregnane X receptor (PXR) by small molecules, qHTS assay (AID 1346984); further: nearly all actives have a fitted effect of over 40% in size
Summary of the method: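 Cells (DPX-2; HepG2 with PXR element plus CYP3A4-promoter luciferase) settled 5hr, then were treated 24hr at 37C. A 3hr, 3uM-final Luciferin-IPA step preceded luminescence measurement with One-Glo.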

[9] = molecular target: Nuclear receptor subfamily 1 group I member 2 (Homo sapiens) (UniProt O75469); test: Human pregnane X receptor (PXR) activation by small molecules, qHTS assay (AID 1346985); further: nearly all actives have a fitted effect of over 40% in size
Summary of the method: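 DPX-2 cells (HepG2 co-transfected with a PXR response element and a CYP3A4-promoter luciferase construct) were seeded at 2,000 per well, rested 5 hr at 37C, then exposed to DMSO-dissolved compounds for 24 hr. Activation was read as luciferase luminescence.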

[10] = molecular target: Cytochrome P450 2D6 (Homo sapiens) (UniProt P10635); test: Cytochrome P450 Family 2 Subfamily D Member 6 (CYP2D6) small molecule antagonists: luciferase reporter qHTS assay (AID 1671196); further: nearly all actives have a fitted effect of over 50% in size; further: potency means the concentration at half of the fitted maximal effect
Cytochrome P450 2D6 (Homo sapiens), sequence (P10635 whole entry, looked up): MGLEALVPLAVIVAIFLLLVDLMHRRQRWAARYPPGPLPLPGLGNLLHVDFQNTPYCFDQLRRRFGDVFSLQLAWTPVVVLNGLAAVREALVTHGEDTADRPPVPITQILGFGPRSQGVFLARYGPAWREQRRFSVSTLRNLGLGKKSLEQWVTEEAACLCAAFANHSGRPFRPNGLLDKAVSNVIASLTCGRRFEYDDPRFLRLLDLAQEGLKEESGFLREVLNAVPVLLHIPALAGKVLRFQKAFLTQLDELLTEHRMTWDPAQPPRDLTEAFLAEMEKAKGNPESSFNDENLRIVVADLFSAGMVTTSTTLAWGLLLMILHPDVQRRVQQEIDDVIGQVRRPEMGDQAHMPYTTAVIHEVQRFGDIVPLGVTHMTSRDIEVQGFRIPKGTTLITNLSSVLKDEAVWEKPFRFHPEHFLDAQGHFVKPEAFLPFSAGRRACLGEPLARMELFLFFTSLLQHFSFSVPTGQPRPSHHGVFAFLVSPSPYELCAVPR
Summary of the method: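 Room-temperature luminescent CYP2D6 activity assay: compound preincubated 10 min with enzyme–substrate mix, NADPH-initiated reaction 1 h, detection reagent 20 min before reading.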

[11] = molecular target: Cytochrome P450 2C19 (Homo sapiens) (UniProt P33261); test: Cytochrome P450 Family 2 Subfamily C Member 19 (CYP2C19) small molecule antagonists: luciferase reporter qHTS assay (AID 1671197); further: nearly all actives have a fitted effect of over 65% in size; further: potency means the concentration at half of the fitted maximal effect
Cytochrome P450 2C19 (Homo sapiens), sequence (P33261 whole entry, looked up): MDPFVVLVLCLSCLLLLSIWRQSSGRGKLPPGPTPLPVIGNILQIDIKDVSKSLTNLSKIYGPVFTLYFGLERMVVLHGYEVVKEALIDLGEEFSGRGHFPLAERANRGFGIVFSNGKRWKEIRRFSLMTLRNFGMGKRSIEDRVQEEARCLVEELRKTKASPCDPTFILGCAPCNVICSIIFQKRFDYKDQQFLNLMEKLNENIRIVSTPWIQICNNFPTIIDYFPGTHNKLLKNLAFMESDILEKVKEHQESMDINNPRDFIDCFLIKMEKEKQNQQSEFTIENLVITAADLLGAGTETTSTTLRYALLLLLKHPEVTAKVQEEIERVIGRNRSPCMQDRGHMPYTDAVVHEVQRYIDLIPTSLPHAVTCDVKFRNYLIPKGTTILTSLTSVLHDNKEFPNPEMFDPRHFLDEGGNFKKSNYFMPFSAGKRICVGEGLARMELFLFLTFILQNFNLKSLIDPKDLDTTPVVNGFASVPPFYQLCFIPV
Summary of the method: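 P450-Glo CYP2C19 system: enzyme-substrate mix with compound 10 min at room temperature, then NADPH regeneration solution, 1 h at 37C. Proluciferin-to-luciferin conversion detected by luminescence after 20 min with detection reagent; ketoconazole as positive control.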

[12] = molecular target: Cytochrome P450 1A2 (Homo sapiens) (UniProt P05177); test: Cytochrome P450 Family 1 Subfamily A Member 2 (CYP1A2) small molecule antagonists: luciferase reporter qHTS assay (AID 1671199); further: nearly all actives have a fitted effect of over 50% in size; further: potency means the concentration at half of the fitted maximal effect
Cytochrome P450 1A2 (Homo sapiens), sequence (P05177 whole entry, looked up): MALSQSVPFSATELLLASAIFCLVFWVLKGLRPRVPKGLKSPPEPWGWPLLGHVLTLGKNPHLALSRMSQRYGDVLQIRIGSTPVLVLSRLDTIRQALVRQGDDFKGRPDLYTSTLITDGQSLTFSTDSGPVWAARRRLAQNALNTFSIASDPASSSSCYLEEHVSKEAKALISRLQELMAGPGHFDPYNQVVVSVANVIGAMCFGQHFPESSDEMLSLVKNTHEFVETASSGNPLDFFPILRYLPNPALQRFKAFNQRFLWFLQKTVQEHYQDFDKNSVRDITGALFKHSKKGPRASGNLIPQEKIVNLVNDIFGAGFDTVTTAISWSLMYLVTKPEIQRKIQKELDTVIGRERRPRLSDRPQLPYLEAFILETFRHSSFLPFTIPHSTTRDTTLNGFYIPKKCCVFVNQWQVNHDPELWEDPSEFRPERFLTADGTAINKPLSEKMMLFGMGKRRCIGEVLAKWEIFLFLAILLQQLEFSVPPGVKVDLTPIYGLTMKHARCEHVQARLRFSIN
Summary of the method: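 Room-temperature CYP1A2 reaction with proluciferin substrate: compounds added from DMSO, 10 min preincubation, NADPH regeneration for 1 h. Luciferin detection reagent then added; luminescence recorded as RLU.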

[13] = molecular target: Voltage-gated inwardly rectifying potassium channel KCNH2 (Homo sapiens) (UniProt Q12809); test: Human Ether-a-go-go-Related Gene (hERG) channel small molecule antagonists: fluorescence cell-based qHTS assay (AID 1671200);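 further: hERG-expressing U2OS cells given a thallium stimulus after FluxOR II dye loading; series mostly up to about 77 µM; nearly all actives have a fitted effect of over 50% in size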
Voltage-gated inwardly rectifying potassium channel KCNH2 (Homo sapiens), sequence (Q12809 whole entry, looked up): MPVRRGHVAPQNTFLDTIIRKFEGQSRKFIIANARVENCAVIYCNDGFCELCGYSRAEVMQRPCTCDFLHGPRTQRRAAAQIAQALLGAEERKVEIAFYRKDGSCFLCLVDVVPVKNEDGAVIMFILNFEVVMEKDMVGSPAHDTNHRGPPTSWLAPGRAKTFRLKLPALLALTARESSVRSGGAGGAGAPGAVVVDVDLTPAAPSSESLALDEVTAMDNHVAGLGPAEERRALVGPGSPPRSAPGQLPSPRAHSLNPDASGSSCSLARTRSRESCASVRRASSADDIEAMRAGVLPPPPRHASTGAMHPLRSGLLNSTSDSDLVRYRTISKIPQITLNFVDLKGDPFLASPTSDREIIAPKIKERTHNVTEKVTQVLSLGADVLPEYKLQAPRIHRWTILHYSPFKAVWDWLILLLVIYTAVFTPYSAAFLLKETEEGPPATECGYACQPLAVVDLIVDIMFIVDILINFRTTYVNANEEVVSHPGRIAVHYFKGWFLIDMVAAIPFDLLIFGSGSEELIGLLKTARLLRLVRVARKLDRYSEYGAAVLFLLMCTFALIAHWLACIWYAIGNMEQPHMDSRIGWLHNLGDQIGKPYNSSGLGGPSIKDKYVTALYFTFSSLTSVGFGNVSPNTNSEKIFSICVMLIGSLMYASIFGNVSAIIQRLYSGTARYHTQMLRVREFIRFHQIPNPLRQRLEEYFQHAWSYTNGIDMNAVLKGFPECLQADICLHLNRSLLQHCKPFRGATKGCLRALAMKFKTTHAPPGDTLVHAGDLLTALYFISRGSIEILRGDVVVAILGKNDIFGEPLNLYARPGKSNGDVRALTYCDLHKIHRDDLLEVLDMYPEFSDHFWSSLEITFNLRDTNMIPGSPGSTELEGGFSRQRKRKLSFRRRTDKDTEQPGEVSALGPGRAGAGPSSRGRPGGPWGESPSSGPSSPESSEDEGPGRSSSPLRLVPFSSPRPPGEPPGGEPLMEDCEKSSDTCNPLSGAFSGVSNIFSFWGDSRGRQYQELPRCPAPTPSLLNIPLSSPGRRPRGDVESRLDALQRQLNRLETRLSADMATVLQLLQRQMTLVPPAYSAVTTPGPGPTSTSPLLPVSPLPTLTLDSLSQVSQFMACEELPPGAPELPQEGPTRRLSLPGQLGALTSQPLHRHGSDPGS
Summary of the method: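 Fluorescence at 540 nm emission (480 nm excitation) was recorded kinetically for 2 min at 1-second intervals once the thallium-containing stimulus reached cells previously loaded with FluxOR II dye.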

[14] = molecular target: Cytochrome P450 3A4 (Homo sapiens) (UniProt P08684); test: Cytochrome P450 Family 3 Subfamily A Member 4 (CYP3A4) small molecule antagonists: luciferase reporter qHTS assay (AID 1671201); further: nearly all actives have a fitted effect of over 50% in size; further: potency means the concentration at half of the fitted maximal effect
Cytochrome P450 3A4 (Homo sapiens), sequence (P08684 whole entry, looked up): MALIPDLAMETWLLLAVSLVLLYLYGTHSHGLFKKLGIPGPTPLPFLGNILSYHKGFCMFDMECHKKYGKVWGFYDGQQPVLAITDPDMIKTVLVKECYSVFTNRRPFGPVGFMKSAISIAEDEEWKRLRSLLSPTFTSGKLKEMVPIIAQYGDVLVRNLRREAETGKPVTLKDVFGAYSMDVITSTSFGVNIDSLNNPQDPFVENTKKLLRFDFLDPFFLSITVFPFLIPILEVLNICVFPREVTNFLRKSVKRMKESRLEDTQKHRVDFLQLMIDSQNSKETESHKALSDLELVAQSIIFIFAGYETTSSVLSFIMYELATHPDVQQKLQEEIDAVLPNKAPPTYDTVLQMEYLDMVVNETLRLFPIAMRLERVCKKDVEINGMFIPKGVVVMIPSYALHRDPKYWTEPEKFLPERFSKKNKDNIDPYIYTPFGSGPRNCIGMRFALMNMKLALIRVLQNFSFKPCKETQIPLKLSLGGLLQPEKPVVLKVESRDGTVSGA
Summary of the method: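 qHTS, 1536-well. CYP3A4 + proluciferin substrate, cpd 10 min RT → NADPH regen 1 h RT → detection reagent 20 min → luminescence (RLU). Ketoconazole positive control.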

[15] = molecular target: Cytochrome P450 2C9 (Homo sapiens) (UniProt P11712); test: Cytochrome P450 Family 2 Subfamily C Member 9 (CYP2C9) small molecule antagonists: luciferase reporter qHTS assay (AID 1671198); further: nearly all actives have a fitted effect of over 50% in size; further: potency means the concentration at half of the fitted maximal effect
Cytochrome P450 2C9 (Homo sapiens), sequence (P11712 whole entry, looked up): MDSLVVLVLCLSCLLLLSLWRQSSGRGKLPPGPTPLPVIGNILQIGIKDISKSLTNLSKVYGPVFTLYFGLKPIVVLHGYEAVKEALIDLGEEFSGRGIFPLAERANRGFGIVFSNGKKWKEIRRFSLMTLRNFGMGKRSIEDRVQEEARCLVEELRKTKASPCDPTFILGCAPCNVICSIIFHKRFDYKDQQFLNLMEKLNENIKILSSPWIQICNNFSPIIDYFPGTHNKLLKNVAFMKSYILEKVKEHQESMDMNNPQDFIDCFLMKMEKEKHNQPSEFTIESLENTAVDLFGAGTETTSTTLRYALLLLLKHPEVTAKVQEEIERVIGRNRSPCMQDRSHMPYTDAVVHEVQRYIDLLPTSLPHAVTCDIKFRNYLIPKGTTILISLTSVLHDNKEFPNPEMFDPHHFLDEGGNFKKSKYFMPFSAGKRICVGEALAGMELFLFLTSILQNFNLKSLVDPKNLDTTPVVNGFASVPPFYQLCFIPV
Summary of the method: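 Enzyme-substrate mix preincubated with compound 10 min at room temperature; reaction started with NADPH regeneration solution, 1 h 37C. Luminescent luciferin product read after 20 min detection reagent.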

Structure (SMILES)	Potency [1]	Potency [2]	Potency [3]	outcome [4]	Potency [5]	Potency [6]	max activation [7]	Potency [8]	Potency [9]	Potency [10]	Potency [11]	Potency [12]	Potency [13]	Potency [14]	Potency [15]
Cc1ccc(S(=O)(=O)NC(=O)NC2CCCCC2)cc1	inactive	inactive	inactive	inactive	inactive	inactive	-5.99%	inactive	inactive	inactive	inactive	inactive	inactive	inactive	
O=C(NS(=O)(=O)/C=C/c1ccccc1)c1ccc(F)cc1Cl	inactive	inactive	inactive	inactive	inactive	19.3 µM (active)				inactive	inactive	inactive	inactive	inactive	10 µM (active)
CC1CCC(C(C)CS)CC1S (configuration not stated)	inactive	inactive	inactive	inactive	inactive	inactive				inactive	inactive			31.7 µM (active)	
O=C(O)CCC(=O)OC[C@@H](NC(=O)C(Cl)Cl)[C@H](O)c1ccc([N+](=O)[O-])cc1	inactive	inactive	inactive	inactive	inactive	inactive				inactive		inactive	inactive		inactive
CCOc1ncc(F)c(=O)[nH]1	inactive	inactive	inactive	inactive	inactive	inactive				inactive	inactive		inactive		inactive
Cc1c(C2(c3cc(Br)c(O)c(Br)c3C)OS(=O)(=O)c3ccccc32)cc(Br)c(O)c1Br	14.9 µM (active)	inactive	16.7 µM (active)	inactive	18.8 µM (active)	inactive				24.4 µM (active)	15.4 µM (active)	13.7 µM (active)	inactive	27.4 µM (active)	10.9 µM (active)
CC(=O)C(C)=O	inactive	inactive	inactive	inactive	inactive	inactive				inactive	inactive	inactive	inactive	inactive	inactive
CCSC(=O)N(CC)CC	inactive	inactive	inactive	inactive	inactive	inactive				inactive	inactive		inactive		inactive
CC(C)(O)CCc1ccccc1	inactive	inactive	inactive	inactive	inactive	inactive				inactive	71 µM (active)		inactive	inactive	inactive
Cc1cccc(C)c1NC(=O)c1cc(S(N)(=O)=O)c(Cl)cc1O	inactive	inactive	inactive	inactive	inactive	inactive				inactive	inactive		inactive	inactive	
Cc1ccc(N(CCO)CCO)cc1	inactive	inactive	inactive	inactive	inactive	inactive				inactive	17.8 µM (active)	31.7 µM (active)	inactive	inactive	39.9 µM (active)
CCCCCCCC/C=C/C(=O)O	inactive	inactive	inactive	inactive	inactive	inactive				inactive	inactive		inactive	inactive	inactive
CCCCCCCCCCCCCCCCCC(=O)OCC(CC)CCCC (configuration not stated)	inactive	inactive	inactive	inactive	inactive	inactive				inactive	inactive		inactive	inactive	inactive
CC(=O)OCC(C)C	inactive	inactive	inactive	inactive	inactive	inactive				inactive	inactive	inactive	inactive	inactive	inactive
O=C(O)CCS	inactive	inactive	inactive	inactive	inactive	inactive				inactive	inactive	inactive	inactive	inactive	inactive
CCCCCCCCCCCCCCCC(=O)OCC	inactive	inactive	inactive	inactive	inactive	inactive				inactive	inactive		inactive	inactive	inactive
CC(C)(C)CCCCCCOC(=O)c1ccccc1C(=O)OCCCCCCC(C)(C)C	inactive	inactive	inactive	inactive	inactive	61.2 µM (active)				inactive			inactive	inactive	inactive
COC(=O)CC(C(C)=O)C(=O)OC (configuration not stated)	inactive	inactive	inactive	inactive	inactive	inactive				inactive	inactive		inactive	inactive	44.8 µM (active)
CCCCCCCCCCCSCC(=O)O	inactive	inactive	inactive	inactive	inactive	inactive				31.7 µM (active)		inactive	inactive	inactive	71 µM (active)
COc1ccc(C)cc1	inactive	inactive	inactive	inactive	inactive	inactive				17.8 µM (active)	79.6 µM (active)		inactive	inactive	inactive
CCOC(=O)Oc1ccc(CCNC(=O)[C@H](CCSC)NC(C)=O)cc1OC(=O)OCC	inactive	inactive	inactive	inactive	inactive	inactive				inactive	inactive		inactive		17.4 µM (active)
